Screening data as filed in PubChem BioAssay.
AID923 = qHTS Assay for Allosteric/Competitive Inhibitors of Caspase-1: Spectroscopic Profiling in AFC Spectral Region | compound fluorescence, AFC spectral region (405/520 nm) | Potency, µM (titrated, usually from 57.5 µM), for inactives: at the highest dose fluorescence increase, actives largely listed as activators | hit rate 1.1% among 75,000 | AID 923, 2007; note: potency is the fitted concentration of half-maximal effect; 0% is about no effect
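Compound autofluorescence profiled at 405 nm ex/520 nm em during kinetic caspase 1 run (50 nM enzyme, 5 uM Ac-WEHD-AFC, HEPES pH 7.5, 10 mM DTT). Titration up to 57 uM; baseline from regression intercept, normalized to AFC standard curve.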
A350 autofl = compound fluoresces in the Alexa 350 spectral region; max dye-equivalent concentration, M; hit rate 11% among 59,000; AID 590; Compound autofluorescence, 340/450 nm, Alexa 350 dye-equivalents; active compounds read high; in the data active = max dye-equivalent concentration above about 10 nM; inconclusive = mostly about 1.1 nM to 9.6 nM
CRE-bla Fsk = alters forskolin-stimulated CRE reporter signaling in CHO cells; Potency, µM (titrated, usually from 38.2 µM), inactives show at the top dose activity change, negative = inhibition, most hits filed as activators; CHO CRE-bla reporter (cAMP response element driving beta-lactamase), forskolin EC10, beta-lactamase ratio; hit rate 2.5% among 71,000; active = well fitted activation curve with a large enough effect in the signal ratio, with a control signal flat, not every such curve was filed as active; inconclusive = small, poorly fitted or top-dose-only effect, or effect the other way, or a change in a side signal; the % refers to the signal ratio; note: potency is the fitted concentration of half-maximal effect; % of control where 0% means no effect
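AC50 values, positive or negative, reflect shifts in EC10 NKH 477-induced CRE-bla reporter activity in CHO cells. Incubation lasted 3 h at 37 °C before CCF4 substrate (2 h, room temperature) and ratiometric 460/530 nm reading.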
HADH2 inhib = blocks human hydroxyacyl-CoA dehydrogenase type II | recombinant HADH2, NADH fluorescence, beta-hydroxybutyryl-CoA | Q99714 | Potency, µM (highest dose often 57.1 µM), without a hit: at the highest dose activity change, negative = inhibition, usual class: inhibitors | hit rate 3.4% among 73,000 | AID 886; note: potency is the fitted concentration of half-maximal effect; % is set by controls: 0 for no effect and ±100 for the full control effect; nearly all actives have a fitted effect of over 60% in size
Target sequence (Q99714 whole entry, looked up, one chain of several): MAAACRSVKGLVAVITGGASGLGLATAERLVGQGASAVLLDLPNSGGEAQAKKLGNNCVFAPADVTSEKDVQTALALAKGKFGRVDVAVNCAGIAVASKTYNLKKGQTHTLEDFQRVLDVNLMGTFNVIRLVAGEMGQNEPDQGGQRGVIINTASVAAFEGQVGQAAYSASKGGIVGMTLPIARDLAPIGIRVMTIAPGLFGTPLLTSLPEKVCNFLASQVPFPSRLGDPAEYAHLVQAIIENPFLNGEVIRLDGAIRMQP
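E. coli-expressed His-tagged HADH2 tested at 20 nM in alkaline Tris buffer (pH 9.0); oxidation of 90 uM beta-hydroxybutyryl-CoA with 1 mM NAD+ tracked fluorimetrically for 4 min.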
4MU fluor = compounds fluorescent in 4-MU spectral region. compound autofluorescence, 340/450 nm, 4-MU equivalents; active compounds read high. max dye-equivalent concentration, M. hit rate 11% among 59,000; in the data active = max dye-equivalent concentration above about 10 nM; inconclusive = mostly about 1.1 nM to 9.6 nM
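Intrinsic fluorescence at 340/450 nm (ex/em) was read after 15 min at room temperature in pH 8.0, 100 mM Tris. Each compound concentration expressed as 4-MU-equivalent concentration from a six-point 4-MU standard series on each plate.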
HSD17B inh = HSD17B dehydrogenase inhibition. Q99714. recombinant HSD17B10, NADH fluorescence kinetic. Potency, µM (titrated, usually from 57.1 µM), inactives show at the highest dose activity change, negative = inhibition, usual class: inhibitors. hit rate 7.6% among 75,000. AID 893;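 note: the protocol describes HADH2 (HSD17B10) and not the HSD17B4 of the title; potency is the fitted concentration of half-maximal effect; % is set by controls: 0 for no effect and ±100 for the full control effect; nearly all actives have a fitted effect of over 70% in size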
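His-tagged E. coli-expressed HADH2 at 20 nM in 100 mM Tris-HCl pH 9.0 with 0.01 % Tween-20, preincubated 15 min with compound at room temperature. Reaction with 1 mM NAD+ and 90 uM beta-hydroxybutyryl coenzyme A; NADH fluorescence (360/450 nm) read kinetically over 4 min, last minus first point.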
* = called active by the depositor; i = inactive; ? = inconclusive; . = no result shown; ! = not active in a repeat; [ ] = dose if it differs, or a comment. A selection: hits, their analogues and other compounds. The true share with any hit is near 14%. Unless noted, calls come from the whole dose curve; as a rule, active = well fitted curve in the direction sought with a large enough effect; inconclusive = small, poorly fitted or top-dose-only effect, or another doubt; inactive = no such curve, though single readings can be large; an effect the other way counts as inactive or inconclusive.

SMILES	AID923	A350 autofl	CRE-bla Fsk	HADH2 inhib	4MU fluor	HSD17B inh
Cc1ccc(CNc2ccc(O)cc2)cc1	9%	?	-2%	10µM*	i	-26%
NC(N)=NCCCC(=O)O	0%[11.5 µM]	i	0%[7.6 µM]	2%[11.4 µM]	i	2%[11.4 µM]
O=C(O)c1cc(C(=O)C(=O)c2cc(C(=O)O)c(O)c3ccccc23)c2ccccc2c1O	-7%[11.5 µM]	i	5%[7.6 µM]	?	i	?
COc1ccc(NC(=O)N2CC[C@@]3(CCCN(C(=O)c4cccc(F)c4)C3)C2)cc1	1%	i	-4%	12%	i	0%
CC(C)(C)OC(=O)N[C@@H](Cc1ccccc1)c1nnc(S(=O)(=O)Cc2ccccc2)o1	-1%	i	?	1.3µM*	i	-13%
Cc1nn(-c2ccccc2)c(C)c1C(=O)Nc1nnc(-c2ccco2)o1	0%	i	-5%	-5%	i	-4%
Cc1cnc(CNc2ccnc(-c3cccc(NS(C)(=O)=O)c3)n2)cn1	6%	i	?	-6%	i	15%
CN(C)CCCN1C(=O)c2oc3ccccc3c(=O)c2C1c1cccs1 (stereo not given)	8%	3e-08M*	-3%	5%	2.3e-08M*	-20%
COc1cc(NC(=O)c2cccs2)c(C(=O)OCC(=O)NCc2ccco2)cc1OC	1%	4.2e-08M*	?	?	3.5e-08M*	32µM*
CC#CCOC(=O)C1=CCCN(C)C1	0%	.	-16%	-2%	.	7%
c1ccc(CNc2ccnc(-c3cccnc3)n2)cc1	3%	i	?	-10%	i	9%
Cc1ccc(-c2nnc(CSc3nc(C)nc4sc(C)c(C)c34)o2)cc1	0%	?	13%	11%	i	12%
COc1ccc2[nH]cc(CCNc3nc(-c4ccccc4CN(C)C)nc4ccccc34)c2c1	-1%	i	8%	19%	i	5%
CCN(CC)Cc1ccc(Nc2ccnc3cc(Cl)ccc23)cc1O	-1%	.	.	.	.	0%
O=C(COc1ccc2oc(-c3ccccc3)cc(=O)c2c1)NCc1ccco1	-2%	?	-7%	15%	?	10µM*
COc1cc(-c2cc(OC)c3c(C)oc(C)c3c(=O)c2)ccc1O	1%	i	22%	?	i	?
COc1cc2c(cc1OC)/C(=C/C#N)NC(C)(C)C2	5%	2.7e-08M*	2µM*	-10%	2.6e-08M*	-7%
CC1(C)CCC2(C(=O)O)CC[C@]3(C)C(=CCC4[C@]5(C)CCC(O)C(C)(C)C5C(O)C[C@]43C)C2C1 (stereo not given in full)	-1%	.	.	.	.	?
COc1ccc2[nH]c(=O)c(CN(CC3CCCO3)C(=O)Nc3ccc(F)cc3)cc2c1 (stereo not given)	-2%	1.2e-07M*	18%	-17%	1e-07M*	25µM*
COc1ccc(C(=O)Cn2nnc(-c3ccccc3NC(=O)c3ccco3)n2)cc1	1%	?	19%	?	?	32µM*
CCOC(=O)c1cnc2c(C#N)c(C)nn2c1-c1ccccc1	5%	.	?	?	.	?
O=C(CN1CCCC1)Nc1ccc(-c2nc3cc(NC(=O)CN4CCCC4)ccc3o2)cc1	-3%	2.1e-08M*	-1%	?	2e-08M*	25µM*
COc1ccc(-c2cc(OC)c3c(C)oc(C)c3c(=O)c2)cc1OC	6%	i	13µM*	-18%	i	-16%
CCOc1ccc(OCC)c(Nc2cc(C)nc3nc(C)nn23)c1	-1%	.	10µM*	-3%	.	3%
COc1ccc(-c2nc(SC)n(C(=O)c3ccco3)n2)cc1	-1%	8.3e-08M*	-7%	20µM*	7.3e-08M*	32µM*
SMILES	AID923	A350 autofl	CRE-bla Fsk	HADH2 inhib	4MU fluor	HSD17B inh
O=C(O)CSc1ncccc1[N+](=O)[O-]	2%[11.5 µM]	i	-8%[7.6 µM]	-7%[11.4 µM]	i	-1%[11.4 µM]
CCOc1ccc2nc(NS(=O)(=O)c3ccc4c(c3)n(C)c(=O)n4C)sc2c1	19%	1.9e-08M*	1%	-6%	1.8e-08M*	?
COC(=O)C1=C(C)C(c2cccs2)NC(=O)N1C (stereo not given)	1%	i	2%	-3%	i	2%
CN1CCc2c(sc3c2c(=O)n(-c2ccccc2)c2nncn32)C1	12%	1.5e-08M*	-6%	?	1.3e-08M*	?
CN(C)P(=NC(=O)COc1ccc(Cl)cc1Cl)(N(C)C)N(C)C	-1%	i	?	25%	i	12%
CCCCCn1c(=O)[nH]c2cc(C(=O)NCCCN3CCCCC3)ccc2c1=O	2%	4.1e-08M*	-7%	?	4.4e-08M*	25µM*
N#CC1=C2SCN(Cc3ccco3)CN2C(=O)CC1c1cccc2ccccc12 (stereo not given)	0%	i	-7%	3.2µM*	i	25µM*
COCC(=O)N1CCC2(CCCN(C(=O)Nc3ccc(OC)cc3)C2)CC1	3%	i	-2%	3%	i	7%
Cc1cccc(NC(=O)CN2CCN(CC(=O)Nc3cccc(C)c3)CC2)c1	3%	.	-10%	10%	.	6%
CSc1nnc2c3cc(F)ccc3n(Cc3ccccc3)c2n1	-1%	2.7e-08M*	?	?	2e-08M*	0%
Cc1cnc(CNc2ccnc(-c3cccc(C#N)c3)n2)cn1	0%	i	?	-7%	i	1%
O=c1nc2n(c3ccccc13)Cc1ccccc1-2	2%	i	?	10%	i	32µM*
O=C(NCc1cccnc1)c1cnc2sccn2c1=O	4%	.	5%	25µM*	.	32µM*
Fc1cccc2sc(Nc3nnc(-c4ccco4)o3)nc12	-2%	3.9e-08M*	9%	?	1.4e-08M*	25µM*
COc1ccccc1-c1noc(-c2cc(OC)c(OC)c(OC)c2)n1	-1%	?	6.3µM*	11%	i	?
Cc1oc2cc(O)ccc2c(=O)c1Oc1ccccc1Br	1%	.	-6%	?	.	25µM*
N#Cc1nc(-c2ccc(Cl)cc2)oc1NCc1ccco1	1%	5.7e-08M*	?	32µM*	8.3e-08M*	13µM*
CCc1cccc2c3c([nH]c12)[C@@](CC)(CC(=O)O)OCC3	3%[25.7 µM]	i	7%[17.1 µM]	-5%[25.6 µM]	i	4%[25.6 µM]
O=C(Nc1ccc(Cl)cc1)N1CCN(c2ccc3nnc(-c4ccc(F)cc4)n3n2)CC1	-2%	.	.	-28%	.	-30%
O=C1C(Cl)=C(NC2CCc3ccccc32)C(=O)c2ncccc21 (stereo not given)	14%	.	?	-27%	.	6%
N#CC[N+]1(Cc2ccccn2)CCCC1	0%[11.5 µM]	i	3%[7.6 µM]	6%[11.4 µM]	i	-3%[11.4 µM]
CN(C)Cc1ccccc1-c1nc(N(C)C)c2ccccc2n1	3%	i	4µM*	-1%	i	6%
